Assay outcomes (PubChem)
uPA surface inh: qHTS for Inhibitors of Cell Surface uPA Generation | cell surface uPA generation assay, qHTS | Potency, µM (top dose mostly 38.3 µM), without a hit: top-dose activity change, negative = inhibition, usual class: inhibitors | AID 540303, 2011 | actives 0.31% (n = 330,000); active = well fitted inhibition curve with a large enough effect; inconclusive = small, poorly fitted or top-dose-only effect; inactive = no such curve, though single readings can be large or run the other way; tested in mouse RAW 264.7 cells; also: potency is read from the fitted curve at half-maximal effect; % is scaled to controls: 0 for no effect and ±100 for the full control effect; nearly all actives have a fitted effect of over 55% in size
Sfp PPTase inh: qHTS Assay for Inhibitors of Bacillus subtilis Sfp phosphopantetheinyl transferase (PPTase); Potency, µM, without a hit: largest response in the series, negative = inhibition, most hits filed as inhibitors; actives 3.5% (n = 310,000); AID 1490, 2009; Biochemical Sfp PPTase activity, qHTS;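 also: the enzyme is Sfp with the accession as filed and its product quenches rhodamine fluorescence; potency is read from the fitted curve at half-maximal effect; 0% = enzyme reaction without inhibitor and -100% = no enzyme wells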
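Fluorescence-quenching assay: 15 nM Sfp-PPTase preincubated 15 min at room temperature with compound, then 5 uM rhodamine-CoA and 12.5 uM BHQ-2-labelled YbbR peptide added. Fluorescence (ex 525/em 598 nm) read at start and after 30 min; difference gives rate.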
TCR activator: Activators of T cell receptors: qHTS campaign. primary human leukocytes, anti-CD3, IL-2 HTRF, 48 h. Potency, µM (titrated, usually from 9.22 µM), without a hit: top-dose activation of IL-2 secretion, most hits filed as activators. 330,000 tested, under 10 active; also: % of control where 0% means no effect
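48 hr co-incubation of compounds, a-CD3 beads and primary human leukocytes; IL-2 quantified homogeneously by HTRF with anti-IL-2 K and d2 conjugates.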
ClpP mod: qHTS Assay for Activators of ClpP; Potency, µM (series often up to 57.5 µM), for inactives: at the highest dose activity change, negative = active; actives 1.9% (n = 340,000); ATP-dependent Clp protease proteolytic subunit (Bacillus subtilis (strain 168)), P80244; purified B. subtilis ClpP, FRET peptide cleavage, 20 min; active = well fitted falling curve with a large enough effect; inconclusive = small, poorly fitted or top-dose-only effect; inactive = no such curve, though single readings can be large or run the other way; also: potency is read from the fitted curve at half-maximal effect; the source files actives as falling curves though it sought activators and does not explain the sign; nearly all actives have a fitted effect of over 65% in size
Target sequence (P80244 whole entry, looked up): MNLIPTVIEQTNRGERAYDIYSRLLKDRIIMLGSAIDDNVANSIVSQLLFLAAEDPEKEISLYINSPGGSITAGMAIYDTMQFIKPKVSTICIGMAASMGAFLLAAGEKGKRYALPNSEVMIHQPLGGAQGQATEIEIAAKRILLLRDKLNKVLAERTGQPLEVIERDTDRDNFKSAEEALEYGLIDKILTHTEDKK
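FRET quenching reversal measured ClpP activation: 10 microg/mL B. subtilis ClpP at pH 8 with the FRET-FV decapeptide, read at 430 nm after 320 nm excitation. The 20-min minus 0-min signal was scaled between DMSO/no-enzyme wells and ADEP (5.8 microM final).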
Active calls of the source: *; ? = inconclusive; · = no result shown; [ ] = another dose, or the depositor's remark. Sampled rows, rich in hits. Any-hit rate of the full collection: about 4.2%. Unless noted, calls follow the shape of the dose curve; as a rule, active = well fitted curve in the direction sought with a large enough effect; inconclusive = small, poorly fitted or top-dose-only effect, or another doubt; inactive = no such curve, though single readings can be large; an effect the other way counts as inactive or inconclusive.

SMILES	uPA surface inh	Sfp PPTase inh	TCR activator	ClpP mod
CCCCCn1c(=O)[nH]c2cc(C(=O)O)ccc2c1=O	-5%	-18%	1%	22µM*
COC(=O)c1cc2oc(C)cc2n1CC(=O)Nc1ccc(C)cc1C	·	·	·	-3%
CC(C)c1cc(C(=O)Nc2sc3c(c2C#N)CCC3)no1	·	?	5%	0%
CCOC(=O)CSc1nc(-c2ccccc2)ns1	-3%	16µM*	2%	·
CCOC(=O)c1c(NC(=S)N2CCOCC2)sc2c1CCN(C(=O)OCC)C2	-5%	50µM*	-3%	·
COc1ccc(Oc2coc3cc(OC(=O)/C=C/c4ccccc4)ccc3c2=O)cc1	0%	4%	3%[46.1 µM]	25µM*
O=C1ON=C(c2ccccc2)/C1=C/c1ccccc1	-5%	45µM*	·	1%
C=C(C)Cc1c(C)c(C#N)c2[nH]c3ccccc3n2c1=O	-3%	5%	-1%	·
CCSc1nnc(NC(=O)C2CCN(C(=O)c3ccco3)CC2)s1	·	·	·	0%
CN(Cc1ccco1)c1ncnc2ccc(-c3ccc4c(c3)OCO4)cc12	-15%	45µM*	-3%	·
O=C(NCC(c1ccco1)N1CCc2ccccc2C1)C(=O)Nc1ccc(F)cc1F (centres undefined)	-16%	·	-1%	-2%
Cc1cc(=O)oc2n[nH]c(-c3ccccc3)c12	-5%	-1%	2%	25µM*
CCOC(=O)c1cnc2ccccc2c1Nc1ccc(N2CCOCC2)cc1	·	·	·	1%
O=C(O)c1cc(-c2ccco2)nn1-c1ccc(Cl)cc1	0%	16µM*	-3%	3%
CCS(=O)(=O)Nc1ccc(-c2cc(-c3ccccc3)c3cc(C)ccc3n2)cc1	-2%	-16%	-2%[46.1 µM]	18µM*
CC(=O)Nc1c(S(=O)(=O)c2ccccc2)c2nc3ccccc3nc2n1Cc1ccccc1	-9%	12%	-5%	16µM*
CN1CCN(C(=O)COCc2cc(-c3ccc4c(c3)OCO4)on2)CC1	-1%	11%	10%	-26%
CCNc1ccc(Br)cc(C(=O)/C=C/c2ccccc2Cl)c1=O	·	·	1%	0%
CC(=O)c1ccc(NC(=O)CSc2nnc(-c3ccncc3)n2-c2ccccc2)cc1	·	·	·	0%
CCC(=O)Nc1sc2c(c1C(=O)Nc1ccccc1C)CCC(C)C2 (centres undefined)	·	·	·	2%
Cc1nc(COC(=O)c2cc(O)c3ccccc3c2O)cs1	5%	28µM*	3%	?
Cc1ccccc1C(=O)N(C)[C@H]1C[C@H]2c3[nH]c4ccccc4c3CCN2C(=O)[C@H]1[C@H](C)O	·	·	·	-5%
COc1ccccc1-c1noc(CCC(=O)Nc2cc(C(F)(F)F)ccc2Cl)n1	·	18µM*	0%	1%
COc1ccc2c(c1)c1ccc3c(c1n2C)C(=O)C=CC3=O	?	2.2µM*	3%	-1%
COCC(=O)N(Cc1cc2ccc(C)cc2[nH]c1=O)c1ccccc1C	6%	29%	8%	·
SMILES	uPA surface inh	Sfp PPTase inh	TCR activator	ClpP mod
O=C(CSc1nc2ccccc2s1)N/N=C/c1ccc(C(=O)O)cc1	5%	11%	-4%	-2%
Cc1cccc(C)c1NC(=O)C(C1CC1)n1c(-c2ccc(C(F)(F)F)cc2)nc2ccccc21 (centres undefined)	·	·	·	5%
O=C(OCC(=O)N1CCCCC1)c1n[nH]c(=O)c2ccccc12	1%	·	2%	·
C=CC(=O)Nc1ccc(Br)cc1	-24%	6%	8%	16µM*
Cc1cc([N+](=O)[O-])cc2c1NC(c1ccccn1)C1CC=CC21 (centres undefined)	-2%	16%	8%	1%
O=C(O)CCCCCNC(=O)Cn1nnc2ccccc2c1=O	2%	27%	11%	-2%
COc1ccc2cc(S(=O)(=O)NC3CC(C)(C)NC(C)(C)C3)ccc2c1	1%	10%	-4%	28µM*
Cc1ccc(C)c(C(=O)COC(=O)Cn2c(C)csc2=O)c1	8%	-4%	1%	-2%
COc1cccc(C(C2=C(O)CC(C)(C)CC2=O)C2C(=O)CC(C)(C)CC2=O)c1 (centres undefined)	-4%	-17%	-1%[46.1 µM]	-3%
Cc1ccc(-c2cc3nn(-c4ccccc4)c(N)c3c(=O)o2)cc1	-5%	4%	-1%	32µM*
CC1CCC(C(C)C)C(OC(=O)Cn2c(-c3ccc(F)cc3)[n+](C)c3ccccc32)C1 (centres undefined)	-7%	-9%	-2%[46.1 µM]	-11%
COCCSc1ccccc1C(=O)Nc1ccccc1C(C)C	-1%	18µM*	-3%	0%
O=C1CCCN1CCCNc1ncnc2c1[nH]c1ccc(Cl)cc12	1%	3%	-5%	25µM*
O=C(NC(=S)Nc1ccccc1C(=O)O)c1cncc(Br)c1	0%	10µM*	·	0%
O=C(CCc1ccccc1)NNC(=S)NC(=O)c1ccc(Cl)cc1	-1%	50µM*	0%	-2%
CCCn1c(N)c(C(=O)CSc2nnc(C3CC3)n2Cc2ccccc2)c(=O)n(C)c1=O	-17%	·	1%	1%
CCOC(=O)C1CCc2sc(N)c(C#N)c21 (centres undefined)	5%	50µM*	1%	2%
CCN1CCCC1CNC(=O)c1ccc2c(=O)n(CCOC)c(=O)[nH]c2c1 (centres undefined)	3%	11%	-3%	32µM*
Cc1cnc(NC(=O)/C=C/c2ccc(Br)o2)s1	-1%	-27%	4%	0%
Cc1ccc(Nc2nc(-c3c(C)nc4ncccn34)cs2)cc1	-11%	50µM*	-1%	-28%
O=c1[nH]c(NCCO)nc2c1C1(CCCC1)Cc1ccccc1-2	2%	8%	3%	32%
O=C(O)c1ccc(-c2ccc(/C=c3/sc4nc5ccccc5n4c3=O)o2)cc1Cl	1%	50µM*	1%	·
CN(Cc1nccn1C)C(=O)c1cc(COc2cccc(C(F)(F)F)c2)on1	-3%	0%	-8%	1%
O=C1CCN(CCc2ccccc2)CCN1CCSc1ccccc1	3%	-1%	4%	2%
Cc1ccc2nc(SCC(=O)c3ccc4c(c3)OCO4)[nH]c2c1	3%	45µM*	·	1%
SMILES	uPA surface inh	Sfp PPTase inh	TCR activator	ClpP mod
Oc1ccc(N2CCN(c3ncnc4sc5c(c34)CCC5)CC2)cc1	-8%	56µM*	4%	-1%
CCOC(CCNC(=O)c1cn(CC(C)C)c(=O)c2c1c1ccccc1n2C)OCC	4%	-14%	-4%	·
Cc1nn(CC(=O)NC(=O)c2ccccc2)c(C)c1[N+](=O)[O-]	-8%	·	-1%	-3%
O=C(Cc1ccc([N+](=O)[O-])cc1)N1CCCCCC1	2%	8%	1%	·
CCOC(=O)c1c(NC(=O)c2nn(CC)cc2Br)sc2c1CCCCC2	-1%	20µM*	8%	28µM*
O=C(N/N=C/c1cn(-c2cccs2)nc1-c1ccccc1)c1ccc(O)cc1	2%	-13%	4%[46.1 µM]	-17%
COC(=O)c1ccc(NC(=O)CN2C(=O)CC(C)S(=O)(=O)c3ccccc32)cc1 (centres undefined)	2%	9%	3%	-1%
